These compounds were tested on AURKC. Settings: concentration: 1 μM, replicates: in singlicate; n = 1.
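Also: KINOMEscan kinase panel screen.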

| Structure (SMILES) | %Inh [%] |
| --- | --- |
| CN1CCC(n2cnc(-c3ccc(F)cc3)c2-c2ccnc(NC3CCNCC3)n2)CC1 [SB-229482] | 0 |
| COc1ccc(NC(=O)c2ccc(-c3cc(-c4nnc(C)o4)ccc3C)cc2)cc1 [GW595885] | 5 |
| Cl.c1ccc(Cn2ccc3cc(Nc4ncnc5ccccc45)ccc32)cc1 [GW275568] | 0 |
| Nc1nccc2scc(-c3ccc4c(c3)CCN4C(=O)Cc3cc(F)ccc3F)c12 [GSK2587663] | 35 |
| C[C@@H]1CCN(C(=O)CO)C[C@@H]1N(C)c1ncnc2[nH]ccc12 | 0 |
| FC(F)(F)c1cc(Nc2nccc(-c3c(-c4ccc(Cl)cc4)nn4ncccc34)n2)ccc1Cl [GW829351] | 0 |
| O=C(Nc1ccccc1)Nc1ccc(Oc2ccc3nccn3n2)cc1 | 16 |
| Clc1ccc(-c2cc(-c3c[nH]nc3-c3ccccn3)ccn2)cc1 [GW681251] | 17 |
| CCCc1ccc(S(=O)(=O)NC2CCN(c3ccnc(Nc4ccc(OC)cc4)n3)C2)cc1 (stereo not shown) [GSK1379737] | 0 |
| O=C(Nc1n[nH]c2nc(-c3ccco3)c(Br)cc12)c1ccc(CN2CCCC2)cc1.O=C(O)[C@H](O)[C@@H](O)C(=O)O [SB-742352] | 0 |
| CCC(CC)(CC)n1cnc2c(N)ncnc21 [SKF-97620] | 0 |
| Clc1cc(Nc2ncnc3cc[nH]c23)ccc1OCc1ccccn1 | 0 |
| CCn1c(-c2ccncc2)nc2cnccc21 [SB-735216] | 0 |
| Cl.Cl.c1ccc(-c2cc3ccncc3cc2OC2CCNCC2)cc1 [GSK1122999] | 28 |
| COc1ccc(-c2nc3n(c2-c2ccncc2)CCC3)cc1 [SKF-104493] | 0 |
| O=c1cc(N2CCOCC2)nc2n(Cc3cccc(Cl)c3)ccn12 [GSK2296823] | 1 |
| COc1ccc(Nc2nccc(N3CCC(NC(=O)c4cccc(NC(C)=O)c4)C3)n2)cc1 (stereo not shown) [GSK1379732] | 1 |
| Cc1ccc(O)cc1Nc1cc(C(F)(F)F)nc2ccc(-c3ccncc3)cc12 [GW630823] | 5 |
| O=C(NCCCN1CCCC1=O)c1cnc(NCc2cc(Cl)ccc2Cl)nc1NC1CCNCC1 | 0 |
| COc1cc2ncnc(Nc3ccc(OCc4ccccc4Br)c(Cl)c3)c2cc1OC.Cl [GI261590] | 42 |
| Cc1cccc(-c2nc(Nc3ccc4[nH]nnc4c3)c3ccccc3n2)n1 [GW867587] | 0 |
| CC(=O)Nc1n[nH]c2ncc(-c3ccccc3)cc12 [SB-548492] | 32 |
| COC(=O)c1c(-c2ccccc2)c2cc(Cl)ccc2c(=O)n1Cc1ccc(S(C)(=O)=O)cc1 | 0 |

The compounds below were run on AXL. Settings: concentration: 1 μM, replicates: in singlicate; n = 1.

| Structure (SMILES) | %Inh [%] |
| --- | --- |
| Cc1ccc(NC(=O)c2cccc(C#N)c2)cc1-c1ccc(C(=O)Nc2ccncc2)cc1 [GSK1398463] | 11 |
| CS(=O)(=O)CCNCc1ccc(-c2ccc3ncnc(Nc4ccc(OCc5ccccc5)c(Cl)c4)c3c2)o1.Cl [GW574783] | 42 |
| Fc1ccc(-c2ncn(CCCNCc3ccccc3)c2-c2ccncc2)cc1 | 18 |
| CCc1nc(-c2cccc(C)c2)c(-c2ccnc(NC(=O)c3ccccc3)c2)s1 | 0 |
| c1ccc(-c2ccc3c(-c4ccnc(Nc5ccc6c(c5)OCCO6)n4)cnn3n2)cc1 [GW818941] | 11 |
| CSc1ccc(NC2=C(c3ccccc3Cl)C(=O)NC2=O)cc1 [SB-342411] | 3 |
| FC(F)(F)c1ccc(-c2cc(-c3c[nH]nc3-c3ccccn3)ccn2)cc1 [GW599550] | 20 |
| COc1ccc(NC(=O)Nc2ccc(C)c(-c3ccc(C(=O)Nc4ccncc4)cc3)c2)cc1 [GSK1398475] | 0 |
| Fc1ccc(Nc2nccc(-c3c(-c4ccc(Cl)cc4)nn4ncccc34)n2)cc1F [GW829058] | 1 |
| Cn1cc(-c2ccc3c(c2)CCN3C(=O)Cc2cccc(C(F)(F)F)c2)c2c(N)ncnc21 [GSK2606414] | 41 |
| O=C(CCO)NCCn1ccc2ncnc(Nc3ccc(Oc4cccc(C(F)(F)F)c4)c(Cl)c3)c21 | 0 |
| CNc1nccc(-c2c(-c3ccc(F)cc3)ncn2CCCN2CCOCC2)n1 [SB-222516] | 14 |
| COC(=O)c1cccc(NC(=O)NCCNc2ccnc(Nc3ccc(F)cc3)n2)c1 [GSK1379883] | 5 |
| CN1CCC(n2cnc(-c3ccc(F)cc3)c2-c2ccnc(NC3CCNCC3)n2)CC1 [SB-229482] | 48 |
| COc1ccc(NC(=O)c2ccc(-c3cc(-c4nnc(C)o4)ccc3C)cc2)cc1 [GW595885] | 0 |
| Cl.c1ccc(Cn2ccc3cc(Nc4ncnc5ccccc45)ccc32)cc1 [GW275568] | 0 |
| Nc1nccc2scc(-c3ccc4c(c3)CCN4C(=O)Cc3cc(F)ccc3F)c12 [GSK2587663] | 41 |
| C[C@@H]1CCN(C(=O)CO)C[C@@H]1N(C)c1ncnc2[nH]ccc12 | 0 |

| Structure (SMILES) | %Inh [%] |
| --- | --- |
| FC(F)(F)c1cc(Nc2nccc(-c3c(-c4ccc(Cl)cc4)nn4ncccc34)n2)ccc1Cl [GW829351] | 0 |
| O=C(Nc1ccccc1)Nc1ccc(Oc2ccc3nccn3n2)cc1 | 0 |
| Clc1ccc(-c2cc(-c3c[nH]nc3-c3ccccn3)ccn2)cc1 [GW681251] | 0 |
| CCCc1ccc(S(=O)(=O)NC2CCN(c3ccnc(Nc4ccc(OC)cc4)n3)C2)cc1 (stereo not shown) [GSK1379737] | 0 |
| O=C(Nc1n[nH]c2nc(-c3ccco3)c(Br)cc12)c1ccc(CN2CCCC2)cc1.O=C(O)[C@H](O)[C@@H](O)C(=O)O [SB-742352] | 51 |
| CCC(CC)(CC)n1cnc2c(N)ncnc21 [SKF-97620] | 0 |
| Clc1cc(Nc2ncnc3cc[nH]c23)ccc1OCc1ccccn1 | 19 |
| CCn1c(-c2ccncc2)nc2cnccc21 [SB-735216] | 24 |
| Cl.Cl.c1ccc(-c2cc3ccncc3cc2OC2CCNCC2)cc1 [GSK1122999] | 27 |
| O=c1cc(N2CCOCC2)nc2n(Cc3cccc(Cl)c3)ccn12 [GSK2296823] | 0 |
| COc1ccc(Nc2nccc(N3CCC(NC(=O)c4cccc(NC(C)=O)c4)C3)n2)cc1 (stereo not shown) [GSK1379732] | 1 |
| Cc1ccc(O)cc1Nc1cc(C(F)(F)F)nc2ccc(-c3ccncc3)cc12 [GW630823] | 0 |
| O=C(NCCCN1CCCC1=O)c1cnc(NCc2cc(Cl)ccc2Cl)nc1NC1CCNCC1 | 41 |
| COc1cc2ncnc(Nc3ccc(OCc4ccccc4Br)c(Cl)c3)c2cc1OC.Cl [GI261590] | 19 |
| Cc1cccc(-c2nc(Nc3ccc4[nH]nnc4c3)c3ccccc3n2)n1 [GW867587] | 0 |
| CC(=O)Nc1n[nH]c2ncc(-c3ccccc3)cc12 [SB-548492] | 21 |
| COC(=O)c1c(-c2ccccc2)c2cc(Cl)ccc2c(=O)n1Cc1ccc(S(C)(=O)=O)cc1 | 0 |
